# Experimental data reported in PubChem BioAssay (NCATS).
# Results filed as inconclusive are left out. Entries that show only a call come without a potency. Calls of active or inactive are those of the source. Calls follow the shape of the dose curve; as a rule, active = well fitted curve in the direction sought with a large enough effect; inconclusive = small, poorly fitted or top-dose-only effect, or another doubt; inactive = no such curve, though single readings can be large; an effect the other way counts as inactive or inconclusive.
# What was measured:
# [1] = molecular target: ATP-dependent 6-phosphofructokinase (Trypanosoma brucei brucei) (UniProt O15648); test: qHTS Assay to Find Inhibitors of T. brucei phosphofructokinase: hit validation (AID 492961); also: potency is read from the fitted curve at half-maximal effect
# ATP-dependent 6-phosphofructokinase (Trypanosoma brucei brucei), sequence (O15648 whole entry, looked up): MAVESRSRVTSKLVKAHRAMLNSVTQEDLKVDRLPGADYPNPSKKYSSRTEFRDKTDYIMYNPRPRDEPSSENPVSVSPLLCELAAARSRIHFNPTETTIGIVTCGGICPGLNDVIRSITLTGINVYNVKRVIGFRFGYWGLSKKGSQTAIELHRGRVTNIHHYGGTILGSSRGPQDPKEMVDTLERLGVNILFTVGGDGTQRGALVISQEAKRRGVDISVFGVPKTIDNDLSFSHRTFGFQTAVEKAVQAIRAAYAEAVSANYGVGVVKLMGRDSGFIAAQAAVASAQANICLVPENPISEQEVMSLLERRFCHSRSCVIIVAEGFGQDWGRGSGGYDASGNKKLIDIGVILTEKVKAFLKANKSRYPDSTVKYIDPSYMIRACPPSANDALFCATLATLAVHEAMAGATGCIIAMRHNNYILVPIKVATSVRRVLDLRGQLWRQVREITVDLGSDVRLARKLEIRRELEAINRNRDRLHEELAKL
# Summary of the method: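 Measures ADP output of PFK (1.25 nM) at 0.1 mM ATP, 0.5 mM F6P, pH 8.0 TEA buffer with 5 mM MgCl2. No-enzyme wells define full inhibition; uninhibited enzyme wells define zero.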
# [2] = qHTS for Inhibitors of Plasmodium falciparum (DD2) proliferation (AID 504314);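 also: parasite DNA measured by SYBR Green fluorescence after red cell lysis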
# Summary of the method: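 SYBR Green growth assay: 72 h compound exposure of infected red cells (2.5% hematocrit, 0.3% parasitemia), then lysis and overnight dye staining, fluorescence 485/535 nm. Values scaled between DMSO and 0.29 uM artemisinin controls.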
# [3] = qHTS for Inhibitors of Plasmodium falciparum (GB4) proliferation (AID 504315); also: nearly all actives have a fitted effect of over 50% in size
# Summary of the method: (§1)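 Parasite growth measured as SYBR Green DNA fluorescence (ex 485, em 535 nm) after overnight lysis following 72 h culture at 37 °C, 0.3% parasitemia, 2.5% hematocrit. Values normalized against DMSO and 0.29 uM artemisinin controls, with plate-stack correction.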
# [4] = qHTS for Inhibitors of Plasmodium falciparum (7G8) proliferation (AID 504316); also: series mostly up to about 6.7 µM; nearly all actives have a fitted effect of over 65% in size
# Summary of the method: as §1
# [5] = qHTS for Inhibitors of Plasmodium falciparum (CP250) proliferation (AID 504320)
# Summary of the method: as §1
smiles,measurement,setting,value
NC(=S)NS(=O)(=O)c1ccc(N)cc1,Potency,[1],inactive
N[C@H](CC(=O)O)C(=O)O,Potency,[1],inactive
CC1C(=O)CC2C3(C)CCC2(C(C)C(=O)O)C(=O)C13 (configuration not stated),Potency,[1],inactive
CC(=O)[O][Al][O]C(C)=O,Potency,[1],inactive
CN1CCc2c(c3ccccc3n2Cc2ccccc2)C1,Potency,[1],inactive
Nc1ncnc2c1ncn2[C@H]1CC[C@@H](CO)O1,Potency,[1],inactive
CCOc1ccc(NC(=S)Nc2ccc(OCC)cc2)cc1,Potency,[1],inactive
C/C(=C\C(=O)OCCCCCCCCC(=O)O)C[C@@H]1OC[C@H](C[C@@H]2O[C@H]2[C@@H](C)[C@H](C)O)[C@@H](O)[C@H]1O,Potency,[1],inactive
CCSc1ccc2c(c1)N(CCCN1CCN(C)CC1)c1ccccc1S2,Potency,[1],inactive
CN(C)CCC=C1c2ccccc2C(C)(C)c2ccccc21,Potency,[1],inactive
CC(=O)Oc1cc(C(F)(F)F)ccc1C(=O)O,Potency,[1],inactive
CN(Cc1ccccc1)Cc1ccccc1,Potency,[1],inactive
CN1C(C(=O)Nc2ccccn2)C(=O)c2sc(Cl)cc2S1(=O)=O (configuration not stated),Potency,[1],inactive
O=C(OCc1ccccc1)c1ccc(O)cc1,Potency,[1],inactive
CCCCC(CC)COS(=O)(=O)O (configuration not stated),Potency,[1],inactive
CSCCC(N)C(=O)O (configuration not stated),Potency,[1],inactive
Cc1cccc(C)c1NC(=O)C1CCCCN1C (configuration not stated),Potency,[1],inactive
CCCCCCCCCCCC(=O)OCC(O)CO (configuration not stated),Potency,[1],inactive
NC(N)=O,Potency,[1],inactive
CC(=O)Nc1ccc(OC(C)=O)cc1,Potency,[1],inactive
Cc1cc(-c2ccc(N=Nc3c(S(=O)(=O)O)cc4cc(S(=O)(=O)O)cc(N)c4c3O)c(C)c2)ccc1N=Nc1c(S(=O)(=O)O)cc2cc(S(=O)(=O)O)cc(N)c2c1O,Potency,[1],28.2 µM (active)
CN1CCC(OC(=O)C(Oc2ccc(Cl)cc2)Oc2ccc(Cl)cc2)CC1,Potency,[1],inactive
Nc1nccs1,Potency,[1],inactive
OCCCNc1ccccc1,Potency,[1],inactive
CCCCC,Potency,[1],inactive
CCOc1ccc(S(=O)(=O)O)c2cccnc12,Potency,[1],inactive
FC(F)(F)C(F)(F)C(F)(F)C(F)(F)C(F)(F)F,Potency,[1],inactive
CCCc1ccc(C(=O)O)cc1,Potency,[1],inactive
OB(O)O,Potency,[1],inactive
F[Si-2](F)(F)(F)(F)F,Potency,[1],inactive
CSc1nc2cc(Oc3cccc(Cl)c3Cl)c(Cl)cc2[nH]1,Potency,[1],inactive
CC(=O)NCCCS(=O)(=O)O,Potency,[1],inactive
CCCCCCCCCCCCOCCCN,Potency,[1],inactive
O=C(O)COc1ccc(CCNS(=O)(=O)c2ccccc2)s1,Potency,[1],inactive
C=CC[C@@H]1/C=C(\C)C[C@H](C)C[C@H](OC)[C@H]2O[C@@](O)(C(=O)C(=O)N3CCCC[C@H]3C(=O)O[C@H](/C(C)=C/[C@@H]3CC[C@@H](O)[C@H](OC)C3)[C@H](C)[C@@H](O)CC1=O)[C@H](C)C[C@@H]2OC,Potency,[1],inactive
CCC(=O)c1ccc2c(c1)N(CCCN1CCN(CCO)CC1)c1ccccc1S2,Potency,[1],inactive
Nc1nc(=O)n([C@@H]2CS[C@H](CO)O2)cc1F,Potency,[1],inactive
O=C1c2ccccc2CN2C(=O)c3ccccc3CN12,Potency,[1],inactive
CC1=CC(=C(c2ccc(N)cc2)c2ccc(N)cc2)C=CC1=N,Potency,[1],inactive
CC(=O)Oc1cccc(C(=O)O)c1OC(C)=O,Potency,[1],inactive
O=C(O)c1cc(N=Nc2ccc(O)c(C(=O)O)c2)ccc1O,Potency,[1],inactive
CCC(C(=O)NC(N)=O)c1ccccc1 (configuration not stated),Potency,[1],inactive
CC1=CCC2CC1C2(C)C (configuration not stated),Potency,[1],inactive
CCOC(=O)c1c[nH]c2cc(OCC(C)C)c(OCC(C)C)cc2c1=O,Potency,[1],inactive
Cn1c(=O)c2c(ncn2CCOC(=O)C(C)(C)Oc2ccc(Cl)cc2)n(C)c1=O,Potency,[1],inactive
FCOC(C(F)(F)F)C(F)(F)F,Potency,[1],inactive
COc1cc(C)c(/C=C/C(C)=C/C=C/C(C)=C/C(=O)O)c(C)c1C,Potency,[1],inactive
CNC(=O)OCc1cccc(COC(=O)NC)n1,Potency,[1],inactive
O=C1c2ccccc2C(=O)C1c1ccc(Cl)cc1,Potency,[1],inactive
CCCCCCCCCCCCCCCCCC(=O)OC[C@@H](O)[C@H]1OC[C@H](O)[C@H]1O,Potency,[1],inactive
O=C(O)COc1ccccc1/C=N/NC(=O)c1ccncc1,Potency,[1],inactive
O=C(O[C@H]1CN2CCC1CC2)N1CCc2ccccc2[C@@H]1c1ccccc1,Potency,[1],inactive
Cc1cccc(Nc2ncccc2C(=O)O)c1C,Potency,[1],inactive
COc1ccc(/C=N/NC(=O)c2ccncc2)c(C(=O)O)c1OC,Potency,[1],inactive
CC12CCC(C1)C(C)(C)C2=O (configuration not stated),Potency,[1],inactive
N[C@@H](Cc1cc(I)c(Oc2ccc(O)c(I)c2)c(I)c1)C(=O)O,Potency,[1],inactive
C[C@H](CCC(=O)O)[C@H]1CC[C@H]2[C@@H]3CC[C@@H]4C[C@H](O)CC[C@]4(C)[C@H]3C[C@H](O)[C@]12C,Potency,[1],inactive
NC(=O)C1c2ccccc2CCc2ccccc21,Potency,[1],inactive
Cc1c(O)c(=O)ccn1C,outcome,[2],inactive
same,outcome,[3],inactive
same,outcome,[4],inactive
same,outcome,[5],inactive
